HP1b binding inh = HTS for Inhibitors of HP1-beta Chromodomain Interactions with Methylated Histone Tails | hit rate 0.56% among 390,000 | AlphaScreen HP1-beta / biotin-H3K9me3 peptide binding | Chromobox protein homolog 1 (Homo sapiens), P83916 | Potency, µM (titrated, usually from 114 µM), usual class: inhibitors; also: nearly all actives have a fitted effect of over 70% in size
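AlphaScreen: HP1-beta (50 nM) preformed 30 min with biotin-H3(1-18)K9me3 peptide (50 nM) in PBS pH 7.4, 0.01% Tween-20. Compound added for 30 min at RT, then streptavidin donor/nickel chelate acceptor beads (10 ug/mL) for 30 min.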
TDP1 inh = qHTS Assay for Inhibitors of Tyrosyl-DNA Phosphodiesterase (TDP1). recombinant TDP1, AlphaScreen DNA substrate cleavage. Potency, µM (highest dose often 130 µM), most hits filed as inhibitors. hit rate 0.28% among 350,000; also: nearly all actives have a fitted effect of over 40% in size
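Tdp1 1 nM final; 15 min RT w/ cpd; substrate 15 nM, 5 min; beads 10 ug/ml, 10 min; AlphaScreen read. Neg ctrl: no enzyme.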
CtBP-E1A blk = qHTS Assay for Inhibitors of the CtBP/E1A Interaction; CtBP / adenovirus E1A interaction (AlphaScreen); AlphaScreen GST-E1A/His-CtBP binding, 1536-well; stronger effect = lower value; activity change, % (concentration not given with the values); hit rate 0.49% among 340,000; in the data active = activity change below about -65%; inconclusive = mostly about -30% to -63%
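In 5 uL wells, 23 nL compound meets equimolar GST-E1A and His-CtBP (5X stock 125 nM each) for 2 h, 37 °C. Beads (5X, 50 ug/mL) then 1 h, 37 °C, dark.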
JMJD2A Tudor inh = qHTS Assay for Inhibitors of JMJD2A-Tudor Domain. Lysine-specific demethylase 4A (Homo sapiens), O75164. AlphaScreen JMJD2A-Tudor / H3K4me3 peptide binding. Potency, µM (titrated, usually from 114 µM), most hits filed as inhibitors. hit rate 4.4% among 390,000. AID 504339, 2011; also: nearly all actives have a fitted effect of over 50% in size
BAZ2B inh = qHTS Assay for Inhibitors of BAZ2B; AlphaScreen BAZ2B-H3K14Ac peptide displacement; Potency, µM (top dose mostly 114 µM), hits mostly inhibitors; hit rate 4.4% among 360,000; AID 504333, 2011; also: nearly all actives have a fitted effect of over 60% in size
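Protein-peptide AlphaScreen: BAZ2B 50 nM, b-H3K14Ac 50 nM, 1x PBS pH 7.4 + 0.01% Tween-20. Preincubation 30 min RT; cpd 30 min RT (top 110 uM); beads 20 min RT, light-protected.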
Six1-Eya2 blk = qHTS Assay for Inhibitors of the Six1/Eya2 Interaction. Homeobox protein SIX1 (Homo sapiens) + Protein phosphatase EYA2 (Homo sapiens), …. AlphaScreen GST-Six1/His-Eya2 binding, biochemical; stronger effect = lower value. activity change, % (concentration not given with the values). hit rate 0.56% among 360,000. AID 651725, 2012; in the data active = activity change below about -65%; inconclusive = mostly about -30% to -63%
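Homogeneous AlphaScreen proximity assay pairing GST-Six1 with His-tagged Eya2 (added as 5X mix: 250 nM and 500 nM) in 50 mM Tris pH 8.0, 300 mM NaCl, 1 mM TCEP. Glutathione donor and nickel acceptor beads; 1 h, 37 °C, dark.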
Hits are given with their value; . = inactive; ? = inconclusive; / = no result given; ! = not active in a repeat. An excerpt weighted towards active compounds, which were near 5.3% of everything screened. Unless noted, calls follow the shape of the dose curve; as a rule, active = well fitted inhibition curve with a large enough effect; inconclusive = small, poorly fitted or top-dose-only effect; inactive = no such curve, though single readings can be large or run the other way.

SMILES | HP1b binding inh | TDP1 inh | CtBP-E1A blk | JMJD2A Tudor inh | BAZ2B inh | Six1-Eya2 blk
COCc1nc2ccccc2n1Cc1ccc(C(C)(C)C)cc1 | . | . | / | . | . | /
COc1cccc(N2CC(NC(=O)C3CC3)CC2=O)c1 (stereo unspecified) | . | . | / | . | . | /
Cc1ccc(NC(=O)Cn2c(=O)n(-c3ccc(C)cc3)c(=O)c3c2cnn3C)cc1 | . | . | / | . | . | /
CC(=O)c1c(C)[nH]c(C(=O)OCc2cccc(C)c2)c1C | . | . | . | . | 50µM | .
COc1ccc(N2CCN(CCCNC(=O)c3c(C)nn(-c4ccc(F)cc4)c3-n3cccc3)CC2)cc1 | . | . | / | ? | 50.1µM | /
CC(=O)c1cc(-c2ccccc2)n(CCC(=O)NC(C)c2ccccc2)c1C (stereo unspecified) | . | . | / | . | ? | /
Oc1c(Br)cc(/C=N/n2c(-c3ccccc3)n[nH]c2=S)cc1Br | . | 25.1µM | . | 3.16µM | ? | .
CCOC(=O)CCCCC(=O)c1[nH]c(=O)[nH]c1CSc1nc(-c2ccccc2)c(C#N)c(=O)[nH]1 | . | . | . | ? | 35µM | .
Cn1cnc2cc(NCc3ccccc3O)ccc21 | . | . | / | . | . | .
COc1ccc(C2C=C(c3cccc(OC)c3)Nc3c(C(=O)Nc4ccccc4)cnn32)cc1 (stereo unspecified) | . | . | / | . | . | /
CC(=O)c1ccc(-n2c(CCC(=O)O)ccc2-c2ccc(Br)cc2)cc1 | . | / | . | ? | ? | .
CCOC(=O)C1=C(O)/C(=C/c2ccc(CNC(=O)C(=O)Nc3ccc(C)cc3)o2)N=C1C | . | . | . | . | 50µM | .
COc1ccc(S(=O)(=O)N(c2onc(C)c2Cl)S(=O)(=O)c2ccc(OC)c(OC)c2)cc1OC | . | . | . | 25.1µM | 79.4µM | .
CCN(CC)c1ccc(NC(=S)NC(=O)C2CCC2)cc1 | ? | . | ? | 44.7µM | 22.4µM | ?
CN(C)N=Nc1ccc(-c2cn(Cc3ccccc3)cn2)cc1 | . | / | . | ? | 44.7µM | .
COc1ccc2c(c1)[nH]c1c(N3CCN(Cc4ccc5c(c4)OCO5)CC3)ncnc12 | . | . | . | ? | 45µM | ?
COc1cccc(C(=O)N2CCN(Cc3cc(Br)ccc3OC)CC2)c1 | ? | . | . | 7.9µM | 28µM | .
CCOC(=O)c1cnc2ccc(OCC)cc2c1N1CCN(c2ccccc2OC)CC1 | . | . | . | . | ? | .
CC(=O)c1cc2c(cc1NC(=O)CCC1CCCC1)OCO2 | / | . | / | / | . | /
Cc1ccsc1CNc1ncnc2ccc(-c3ccc4c(c3)OCO4)cc12 | / | . | / | ? | / | /
O=C(NCc1n[nH]c(=S)n1-c1ccc(F)cc1)c1ccco1 | . | / | . | 22µM | . | .
Nc1nc(-c2ccc3c(c2)CCCC3)cs1 | . | . | . | ? | 44.7µM | .
CSCCOC(=O)C1=C(C)Nc2ccc(C)cc2S1 | . | . | . | 79µM | 45µM | .
COc1cc(/C=N/N2CCN(Cc3ccc(Cl)cc3)CC2)cc(Br)c1O | . | / | / | 45µM | 50µM | .
O=C(N/N=C/c1sc2ccccc2c1O)c1ccccc1 | . | . | ? | ? | ? | -87
O=c1[nH]c(CN2CCN(c3ccccc3O)CC2)nc2scc(-c3ccccc3Cl)c12 | . | . | . | ? | . | .
Cc1cc2c(cc1S(=O)(=O)C(C)CC(=O)NC1CCC(C)CC1)OCC(=O)N2 (stereo unspecified) | . | . | / | . | . | /
Cc1ccc(S(=O)(=O)N2CCC(N3CCN(Cc4ccccc4)C(=O)C3=O)CC2)cc1C | . | . | / | . | . | /
Cc1ccc(C)c(N2C(=O)N(C)c3ccccc3S2(=O)=O)c1 | . | . | / | . | . | /
CC1Cc2cc(/C(O)=C3/C(=O)C(=O)N(CCCn4ccnc4)C3c3ccncc3)ccc2O1 (stereo unspecified) | . | . | . | . | ? | .
